This is part of a sample that, as a whole, favours compounds with a hit. Of some 83,000 tested, about 20% had one in any assay.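 The test compound was applied at a single concentration to cells in 96-well plates for 48 hours, and percent growth was recorded.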 Unmarked numbers belong to inactive results. Calls of active or inactive are those of the source.
Each molecule was assayed on ACHN renal (assay: NCI-60 one-dose screen, 48 h (100 = growth as untreated, 0 = no growth, -100 = all killed)). Conditions: 10 µM unless noted.
Method: Growth inhibition of the ACHN human tumor cell line is measured as a screen for anti-cancer activity. Cells are grown in 96 well plates and exposed to the test compound for 48 hours. Compounds are tested at a single concentration, which is 10^-5 M for most compounds. The reported endpoint is percent growth (GI% or GIPRCNT), where numbers from 0 - 100% represent growth inhibition, and numbers from -100% - 0 represent cell death. For example, a value of 40 represents 60% growth inhibition. A value of 0 means no net growth occurred over the course of the experiment. A value of -40 indicates 40% of cells at the beginning of the experiment died by the end of the experiment. A value of -100 means all cells are dead at the end of the experiment.
NCI-60 Human Tumor Cell Lines Screen was performed using the standard one-dose NCI protocol, which is described in more detail at https://dtp.cancer.gov/discovery_development/nci-60/default.htm.
Compounds with GIPRCNT values below 10 were considered active. Activity score was based on GIPRCNT using the following formula: […]
Score is 0 for GIPRCNT values of 100 or above, 50 for GIPRCNT values of 0, and 100 for GIPRCNT values of -100.
Work on Nc1nc(C(=O)N/N=C/c2ccc(F)cc2)nn1-c1ccc(S(N)(=O)=O)cc1 yielded a growth of 99.2%.
Molecule O=C1NC(=O)C(c2coc3cc(Br)ccc23)=C1c1c[nH]c2ccccc12 has a growth of 71.3%.
Molecule COc1ccc(C(=O)C/C(=C\c2ccc(O)c(OC)c2)C(=O)NN)cc1 has a growth of 85.4%.
With O=S(=O)(Nc1ccc2ccccc2c1)c1ccc(-c2cnc(C3CC3)o2)cc1 the growth was 36.2%.
In the case of c1ccc(-c2c(-c3ccccc3)[n+](Cc3ccc4ccccc4c3)cn2Cc2ccc3ccccc3c2)cc1, the growth was -100% (active).
Molecule Cc1c(C(C)(C)O)cn2ncnc(Oc3ccc(NC(=O)Nc4ccc(Cl)c(C(F)(F)F)c4)c(F)c3)c12 has a growth of 39.5%.
In the case of C=C1C(=O)O[C@H]2[C@H]1CC/C(COC(=O)NCc1ccc(Cn3c(=O)sn(-c4ccccc4)c3=O)cc1)=C\CC[C@@]1(C)O[C@@H]21, the growth was 29.6%.
In the case of Cc1nc2ccccc2c(/C=C/c2ccc(F)cc2)c1C(=O)/C=C/c1ccccc1, the growth was 11.6%.
Molecule Cc1c2ncccc2nc2[nH]c3ccc(OCCN(C)C)cc3c12 has a growth of 10.6%.
Molecule ClCCn1cnc2c(SCc3ccccc3)ncnc21 has a growth of 49.4%.
With N=C(N)c1ccc(-c2ccc(-c3cc(Cl)cc(Cl)c3)s2)s1 the growth was -54.2% (active).
CCOC(=O)NCCCC(=O)NCCc1ccccc1 was tested, and the growth was 111%.
For Cc1nc2sc(C(=O)Nc3cccc(Cl)c3C)c(N)c2cc1C(=O)/C=C/c1ccccc1, the growth was 3.93% (active).
For C[C@H]1[C@H](C)CC[C@]2(C(=O)NCCNCCN)CC[C@]3(C)C(=CC[C@@H]4[C@@]5(C)CCC(=O)C(C)(C)[C@@H]5CC[C@]43C)[C@H]12, the growth was 77.1%.
With COCC(=O)Oc1cc(-c2ccc(C)cc2C)c(OC(=O)COC)c(-c2ccc(C)cc2C)c1 the growth was -18% (active).
Clc1ccc(Nc2nnc(CNc3ccccc3)c3ccccc23)cc1 was tested, and the growth was 7.07% (active).
O=C(NNc1nc2cc(F)ccc2n2c(CN3CCOCC3)ccc12)c1ccccc1 was tested, and the growth was 8.05% (active).
For COC(=O)c1ccc2c(c1)c1c(C)c3cnccc3c(C)c1n2C, the growth was -27.7% (active).
COc1ccc2cc(-c3nc4ccc(C)cn4c3NCc3ccco3)c(=O)[nH]c2c1 showed a growth of 45.4%.
With COc1ccc(-c2cc(C(=O)N3N=C(c4ccc(N)cc4)CC3c3ccc(Cl)cc3)c3cc(OC)ccc3n2)cc1 (stereo not given) the growth was 47%.
In the case of Oc1ccc(-c2nc3ccc4[nH]ncc4c3c3c2CCCC3)c(F)c1, the growth was 11.9%.
COc1ccc2c(c1)c(-c1nc(-c3ccc4ccccc4c3)cs1)cn2C showed a growth of 87.4%.
CNC(=O)c1cc(Oc2ccc3c(c2)sc2nc(-c4ccc(Cl)c(C(F)(F)F)c4)cn23)ccn1 was tested, and the growth was 62.9%.
For CNC(=O)NCC1OC(n2cnc3c(NC(=O)Nc4ccccc4)ncnc32)C2OC(=O)CC12 (stereo not given), the growth was 94.9%.
In the case of CC(C)(C)OC(=O)CN1CCc2c(sc3ncnc(N4CCN(c5ccc(F)cc5)CC4)c23)C1, the growth was 85.7%.
Work on Fc1ccc(/C=C/[C@@H]2C[C@@H](F)CCO2)cc1 yielded a growth of 101%.
Cc1ccc2c(c1)=C/C(=C\c1cc(-c3ccccc3)[nH]c1O)C(=O)N=2 showed a growth of 65.6%.
O=c1oc2c(cc1-c1ccccc1)c(=O)[nH]c1ccccc12 showed a growth of 102%.
In the case of CC(=O)c1c(Nc2cccc(F)c2)[nH]c2c(Cl)cc(Cl)c(Cl)c2c1=O, the growth was 2.02% (active).
For CCOC(=O)/C=C1\S/C(=N\Nc2cc(=O)[nH]c3ccc(Br)cc23)N(c2ccccc2)C1=O, the growth was 73%.
Nc1ccc(Br)cc1C(F)(F)F was tested, and the growth was 96.5%.
O=c1cc(C(F)(F)F)c2cc(-c3cc4ccccc4c(=O)o3)c(O)cc2o1 was tested, and the growth was 74.1%.
Cc1c2ccccc2nc2cc3c(cc12)[C@H]1CC[C@]2(C)C(=O)CC[C@H]2[C@@H]1CC3 was tested, and the growth was 95%.
In the case of COc1cc2c(c(OC)c1OC)C(=O)CC(c1cccc(C(=O)Nc3ccc(C#N)cc3)c1)O2 (stereo not given), the growth was 79.4%.
N#Cc1c(-c2ccccc2)cc(-c2ccccc2)n(CCCCC(=O)NO)c1=O was tested, and the growth was 2.83% (active).
COC1/C=C/OC2(C)Oc3c(C)c(O)c4c(O)c(c(/C=N/N(c5ccccc5)c5ccccc5)c(O)c4c3C2=O)NC(=O)C(C)=C/C=C/C(C)C(O)C(C)C(O)C(C)C(OC(C)=O)C1C (stereo not given) showed a growth of 65%.
Molecule CC(C)(Sc1cc(C(C)(C)C)c(O)c(C(C)(C)C)c1)Sc1cc(C(C)(C)C)c(OC(=O)CCC(=O)O)c(C(C)(C)C)c1 has a growth of 44.5%.
Molecule COc1cccc(CNc2c3ccccc3nc3ccccc23)c1OC has a growth of 21.1%.
CCOC(=O)c1cnn(CC(C)O)c1NC(=O)NCc1ccccc1C(F)(F)F (stereo not given) was tested, and the growth was 98.3%.
Work on COc1cc(OC)c2c(=O)c3c(CC=C(C)C)cc(OC)c(O)c3oc2c1 yielded a growth of 79.7%.

From PubChem BioAssay (NCI)
